Consider eight compounds from PubChem BioAssay (Tox21).

Values joined by “and” are separate entries in the source; they are usually repeats but may differ in a detail not shown here. Identical values can stand only once. Records with an inconclusive call do not appear. The source holds several records for some structures; these can differ, active in one and inactive in another. Active and inactive are the calls of the source. Unless noted, the call rests on the fitted dose curve.

A short description of assay [1]: Nuclear factor erythroid 2-related factor 2/antioxidant responsive element (Nrf2/ARE) small molecule agonists: qHTS cell viability counter screen in human keratinocytes (AID 1919968; active means well fitted curve in the direction sought with a large enough effect in the repeat runs; an effect the other way counts as inactive or inconclusive; further: nearly all actives have a fitted effect of over 55% in size; further: potency means the concentration at half of the fitted maximal effect). In outline: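 Viability counter-screen: KeratinoSens reporter cells, DMSO-delivered compounds, 23 h at 37 C, CellTiter-Fluor fluorescence.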
Background: Quantitative high-throughput screening tests each substance at several concentrations.

In assay [2] the target is Gonadotropin-releasing hormone receptor (Homo sapiens) (UniProt P30968). The assay can be described thus: Human gonadotropin-releasing hormone receptor (GnRHR) small molecule agonists, calcium flux assay in GnRHR-HEK293 cells (AID 1920063). Further: nearly all actives have a fitted effect of over 35% in size. The gist of the method: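 Tox21-format agonist screen using human GnRHR-expressing HEK293 cells and a fluorescent calcium dye; kinetic 3-min fluorescence reading after compound addition, 15-point concentration series run in triplicate.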
Gonadotropin-releasing hormone receptor (Homo sapiens), sequence (P30968 whole entry, looked up): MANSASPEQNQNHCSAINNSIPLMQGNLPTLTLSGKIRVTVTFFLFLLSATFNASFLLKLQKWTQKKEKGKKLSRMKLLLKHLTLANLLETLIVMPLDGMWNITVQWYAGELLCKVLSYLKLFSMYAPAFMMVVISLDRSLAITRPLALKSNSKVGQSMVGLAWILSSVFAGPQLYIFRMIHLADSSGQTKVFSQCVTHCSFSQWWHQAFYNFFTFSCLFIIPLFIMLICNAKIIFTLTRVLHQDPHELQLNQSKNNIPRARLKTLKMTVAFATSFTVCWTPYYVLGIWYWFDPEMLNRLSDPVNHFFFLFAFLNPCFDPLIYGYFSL
A general note: Calcium assays in cells follow changes in intracellular calcium, usually with a dye or a luminescent sensor.

Assay [3] addresses KiSS-1 receptor (Homo sapiens) (UniProt Q969F8). The assay can be described thus: Human kisspeptin (KISS1R) small molecule agonists, calcium flux assay in KISS1R-HEK293 cells (AID 1920064; active means well fitted curve in the direction sought with a large enough effect in the repeat runs; an effect the other way counts as inactive or inconclusive). The gist of the method:
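Intracellular calcium mobilization in KISS1R-HEK293 cells was recorded by fluorescence (Ex/Em 480/540) for 3 min following compound addition to cells pre-loaded 1 h with calcium dye.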

Assay [4] in a line: G protein-coupled receptor (GPCR) small molecule agonists, calcium flux assay: HEK293 wild type cell line counter screen (AID 1920065). The gist of the method: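 In this agonist-mode screen, ATP is the positive control and DMSO the vehicle. Cells grow 18 h before a 1 h dye incubation at 37 C; signal is taken at Ex/Em 480/540 over 3 min.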
Assay [5] is described as follows: p53 small molecule agonists, cell-based qHTS assay with human liver microsomes (AID 1963577). In outline: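 p53RE-bla reporter cells were pre-incubated 5 h at 37 C, then treated with compounds plus human liver microsomes (0.5 mg/mL final) and NADPH (0.5 mg/mL final) for 16 h at 37 C. Beta-lactamase activity was read by LiveBLAzer fluorescence after 2 h at room temperature.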

Assay [6] in a line: p53 small molecule agonists, cell-based qHTS assay with rat liver microsomes (AID 1963578). In outline:
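p53RE-bla cells were exposed to compounds together with rat liver microsomes (0.5 mg/mL final) and NADPH (0.5 mg/mL final) for 16 h at 37 C, then read by LiveBLAzer beta-lactamase fluorescence after 2 h at room temperature.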

Assay [7] can be described thus: p53 small molecule agonists, cell-based qHTS assay with rat liver microsomes: qHTS cell viability counter screen (AID 1963580). Further: nearly all actives have a fitted effect of over 45% in size. Further: potency means the concentration at half of the fitted maximal effect. The gist of the method: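 HCT-116 p53RE-bla, 4,000 cells/well, 5 h pre-incubation; cpd + rat liver microsomes 0.5 mg/mL + NADPH 0.5 mg/mL (final); 16 h, 37 C; CellTiter-Glo, 30 min RT; luminescence.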
Assay [8] in a line: p53 small molecule agonists, cell-based qHTS assay: qHTS cell viability counter screen (AID 1963581). Further: nearly all actives have a fitted effect of over 45% in size. The gist of the method: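 Compounds are pinned onto HCT-116 p53RE-bla cells and left 16 h at 37 C. Following the reporter FRET read, ATP is quantified by CellTiter-Glo luminescence after 30 min at room temperature.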
Assay [9] can be described thus: p53 small molecule agonists, cell-based qHTS assay (AID 1963582; active means well fitted activation curve with a large enough effect in the signal ratio in the repeat runs, not every such curve was filed as active; the % refers to the signal ratio). In outline: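 Agonist activity was scored from beta-lactamase FRET fluorescence in p53RE-bla cells treated 16 h at 37 C with compounds in DMSO, substrate incubation being 2 h at room temperature.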
For assay [10], the target named is 5-hydroxytryptamine receptor 2A (Homo sapiens) (UniProt P28223). The assay can be described thus: 5-hydroxytryptamine receptor 2A (HTR2A) small molecule antagonists, cell-based qHTS assay (AID 1963586). Further: nearly all actives have a fitted effect of over 45% in size. The gist of the method: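 Antagonist-mode intracellular calcium assay: DOI (4 nM) added after 5 min compound pre-incubation at room temperature to dye-loaded HTR2A-CHO cells. Fluorescence followed for 3 min, sampled every second.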
5-hydroxytryptamine receptor 2A (Homo sapiens), sequence (P28223 whole entry, looked up): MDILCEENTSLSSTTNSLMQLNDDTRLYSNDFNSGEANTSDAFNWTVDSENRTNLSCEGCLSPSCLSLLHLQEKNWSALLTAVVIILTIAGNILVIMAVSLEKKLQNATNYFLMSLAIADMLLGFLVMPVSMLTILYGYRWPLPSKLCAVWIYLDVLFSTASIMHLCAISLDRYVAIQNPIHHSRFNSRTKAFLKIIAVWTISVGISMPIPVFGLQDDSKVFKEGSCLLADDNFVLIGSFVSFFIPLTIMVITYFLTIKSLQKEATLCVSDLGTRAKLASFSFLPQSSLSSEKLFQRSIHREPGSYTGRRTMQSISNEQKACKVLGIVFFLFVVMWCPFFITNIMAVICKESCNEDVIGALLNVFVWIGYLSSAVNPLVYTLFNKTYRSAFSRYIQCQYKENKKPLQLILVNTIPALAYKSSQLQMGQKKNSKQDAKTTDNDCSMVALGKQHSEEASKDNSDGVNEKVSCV

The target is the same in assay [11]. The assay can be described thus: 5-hydroxytryptamine receptor 2A (HTR2A) small molecule agonists, cell-based qHTS assay (AID 1963587). Further: nearly all actives have a fitted effect of over 30% in size. In outline: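 Kinetic calcium-flux fluorescence (2 min, 1 sec intervals) after compound addition in agonist mode. HTR2A-CHO cells were cultured 18 h, then dye-loaded 1 h at 37 C.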
The target in assay [12] is Muscarinic acetylcholine receptor M1 (Homo sapiens) (UniProt P11229). The assay can be described thus: Cholinergic receptor muscarinic 1 (CHRM1) small molecule antagonists, cell-based qHTS assay (AID 1963588). Further: nearly all actives have a fitted effect of over 40% in size. In outline:
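CHRM1-CHO calcium-flux assay, antagonist mode. Cells were seeded 18 h, dye-loaded 1 h at 37 C and given compound for 5 min at RT, then acetylcholine was added at 50nM. FDSS fluorescence was read 3 min; 15 concentrations, three runs.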

The target is the same in assay [13]. The assay is described as follows: Cholinergic receptor muscarinic 1 (CHRM1) small molecule agonists, cell-based qHTS assay (AID 1963589). Further: nearly all actives have a fitted effect of over 35% in size. In outline:
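Stable CHRM1-CHO cells (human receptor) were incubated 18 h, dye-loaded for 1 h at 37 C and exposed to test compounds for agonist activity, with calcium-dependent fluorescence followed kinetically.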

A short description of assay [14]: cAMP Responsive Elements (CRE) small molecule agonists, cell-based qHTS assay (AID 1963590). The gist of the method:
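FRET-based beta-lactamase readout (LiveBLAzer B/G, 2 h RT) quantified CRE activation in HEK 293T CRE-bla cells after 3 h treatment with DMSO-dissolved compounds.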

Assay [15] can be described thus: cAMP Responsive Elements (CRE) small molecule antagonists, cell-based qHTS assay (AID 1963591; active means well fitted inhibition curve with a large enough effect in the signal ratio in the repeat runs, not every such curve was filed as active; the % refers to the signal ratio). The gist of the method: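 qHTS in CRE-bla HEK 293T cells: compound in DMSO, then 0.25 uM NKH477 (final), 3 h at 37 °C/5% CO2; beta-lactamase FRET read-out after 2 h substrate incubation.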
In assay [16] the target is Beta-2 adrenergic receptor (Homo sapiens) (UniProt P07550). The assay can be described thus: Adrenergic beta2 receptor (ADRB2) small molecule antagonists, cell-based qHTS assay (AID 1963592). Further: series mostly up to about 92 µM; nearly all actives have a fitted effect of over 50% in size. The gist of the method: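 Cells (CHO, stable ADRB2 overexpression) incubated 18-20hr at 37C; compounds added from DMSO; agonist mix (1nM isoproterenol, 100uM IBMX, 25uM Ro-20-1724) added; 0.5hr RT; d2-cAMP and anti-cAMP-cryptate added; 1hr RT; 665/615 nm read.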
Beta-2 adrenergic receptor (Homo sapiens), sequence (P07550 whole entry, looked up): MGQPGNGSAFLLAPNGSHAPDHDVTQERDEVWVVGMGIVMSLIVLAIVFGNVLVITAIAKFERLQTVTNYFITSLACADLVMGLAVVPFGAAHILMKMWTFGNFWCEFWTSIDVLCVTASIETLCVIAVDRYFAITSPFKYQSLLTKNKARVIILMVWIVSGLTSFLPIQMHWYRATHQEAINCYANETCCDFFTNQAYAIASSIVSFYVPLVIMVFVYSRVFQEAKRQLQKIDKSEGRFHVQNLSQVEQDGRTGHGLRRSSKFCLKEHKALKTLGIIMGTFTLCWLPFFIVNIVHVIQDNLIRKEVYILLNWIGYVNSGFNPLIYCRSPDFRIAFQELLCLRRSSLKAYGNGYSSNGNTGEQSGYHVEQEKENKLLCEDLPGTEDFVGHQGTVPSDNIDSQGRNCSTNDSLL

Assay [17] concerns the target D(2) dopamine receptor (Homo sapiens) (UniProt P14416). The assay can be described thus: Dopamine D2 receptor (DRD2) small molecule agonists, cell-based qHTS assay (AID 1963594). Further: nearly all actives have a fitted effect of over 35% in size. The gist of the method:
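cAMP accumulation in DRD2-HEK293 cells measured by HTRF after 1 h detection; compounds added 10 min before NKH477 (200nM […]) forskolin-analogue stimulation, 30 min at room temperature, with Ro20-1724 present at 0.1 mM final.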

The target is the same in assay [18]. The assay is described as follows: Dopamine D2 receptor (DRD2) small molecule antagonists, cell-based qHTS assay (AID 1963595; active means well fitted inhibition curve with a large enough effect in the signal ratio in the repeat runs, with a control signal flat; the % refers to the signal ratio). In outline: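 Readout: HTRF cAMP, cAMP-d2 competing with cellular cAMP for anti-cAMP cryptate, read after 1 h. Cells: DRD2-HEK293. Conditions: 0.1 mM Ro20-1724, 12 nM quinpirole, 200 nM NKH477, 30 min RT.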
Assay [19] can be described thus: p53 small molecule agonists, cell-based qHTS assay with human liver microsomes: qHTS cell viability counter screen (AID 1963579). Further: nearly all actives have a fitted effect of over 45% in size. Further: potency means the concentration at half of the fitted maximal effect. The gist of the method: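 p53RE-bla cells (4,000/well) were pre-incubated 5 h at 37 C, then given compounds in DMSO plus human liver microsomes (0.5 mg/mL final) and NADPH (0.5 mg/mL final) for 16 h at 37 C. Viability was read by CellTiter-Glo luminescence.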

The target of assay [20] is Beta-2 adrenergic receptor (Homo sapiens) (UniProt P07550). The assay is described as follows: Adrenergic beta2 receptor (ADRB2) small molecule agonists, cell-based qHTS assay (AID 1963593).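 Further: CHO cells stably overexpressing human ADRB2.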 In outline:
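CHO cells stably over-expressing ADRB2 were plated overnight at 37C, then dosed with compounds plus a stimulation mix containing 100uM IBMX and 25uM Ro-20-1724 for 0.5hr at room temperature. cAMP was measured by HTRF competition, 1hr.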

KiSS-1 receptor (Homo sapiens), sequence (Q969F8 whole entry, looked up): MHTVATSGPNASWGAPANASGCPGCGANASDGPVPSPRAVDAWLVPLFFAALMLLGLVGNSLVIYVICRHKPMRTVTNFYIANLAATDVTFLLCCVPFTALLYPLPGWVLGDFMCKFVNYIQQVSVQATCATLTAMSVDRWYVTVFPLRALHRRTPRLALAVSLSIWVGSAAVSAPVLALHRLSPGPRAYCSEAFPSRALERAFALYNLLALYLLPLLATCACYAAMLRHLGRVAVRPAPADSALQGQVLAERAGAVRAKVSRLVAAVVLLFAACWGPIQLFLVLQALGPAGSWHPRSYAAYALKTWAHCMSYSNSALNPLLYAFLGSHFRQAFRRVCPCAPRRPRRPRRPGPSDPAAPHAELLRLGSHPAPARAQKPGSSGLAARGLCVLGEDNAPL
D(2) dopamine receptor (Homo sapiens), sequence (P14416 whole entry, looked up): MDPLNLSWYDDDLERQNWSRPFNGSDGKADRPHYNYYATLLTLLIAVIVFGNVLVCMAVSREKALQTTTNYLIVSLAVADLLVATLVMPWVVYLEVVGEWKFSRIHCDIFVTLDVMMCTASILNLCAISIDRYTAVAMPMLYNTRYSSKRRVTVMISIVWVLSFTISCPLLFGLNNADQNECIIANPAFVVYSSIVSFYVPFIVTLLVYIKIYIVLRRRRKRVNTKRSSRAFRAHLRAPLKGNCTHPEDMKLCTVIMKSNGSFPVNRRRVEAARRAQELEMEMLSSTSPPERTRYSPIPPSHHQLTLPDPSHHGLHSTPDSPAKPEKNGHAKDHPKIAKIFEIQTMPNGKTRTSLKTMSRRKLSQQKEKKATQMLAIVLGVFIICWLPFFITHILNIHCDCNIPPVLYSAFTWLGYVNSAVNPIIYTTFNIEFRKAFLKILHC
Muscarinic acetylcholine receptor M1 (Homo sapiens), sequence (P11229 whole entry, looked up): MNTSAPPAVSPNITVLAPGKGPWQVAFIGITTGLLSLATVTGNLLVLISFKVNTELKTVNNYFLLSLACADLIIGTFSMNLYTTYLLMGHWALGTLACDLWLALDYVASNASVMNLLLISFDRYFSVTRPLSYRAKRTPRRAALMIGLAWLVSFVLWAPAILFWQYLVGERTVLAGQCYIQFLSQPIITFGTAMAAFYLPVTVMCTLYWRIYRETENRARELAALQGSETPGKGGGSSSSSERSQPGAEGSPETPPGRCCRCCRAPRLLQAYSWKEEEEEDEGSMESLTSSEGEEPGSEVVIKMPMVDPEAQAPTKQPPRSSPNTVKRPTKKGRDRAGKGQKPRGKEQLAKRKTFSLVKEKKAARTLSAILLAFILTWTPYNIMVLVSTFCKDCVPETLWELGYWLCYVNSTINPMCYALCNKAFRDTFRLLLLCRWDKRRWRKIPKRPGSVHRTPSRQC

For `CCCCc1ccc(Cl)cc1`, the Potency result in assay [1], in assay [2], in assay [3], in assay [4], in [5] and in assay [6] was “inactive” each time. The Potency entry in assay [7], in assay [8], in assay [9], in assay [10], in [11] and in assay [12] was “inactive” in each case. For the same compound, the Potency entry in assay [13], in assay [14], in assay [15], in assay [16], in assay [17] and in assay [18] was “inactive” in each case.
For `CCOC(=O)CN`, the Potency entry in assay [1], in assay [2], in [3], in assay [4], in assay [5] and in [6] was “inactive” each time. Further, the Potency result in assay [7], in assay [8], in [9], in assay [10], in assay [11] and in assay [12] was “inactive” each time. The Potency result in assay [13], in [14], in [15], in [16], in assay [17] and in assay [18] was “inactive” each time.
For `CC1=C(O)C(=O)OC1C` (centres undefined), the Potency entry in assay [1], in assay [2], in assay [3], in assay [4], in [5] and in assay [6] was “inactive” in each case. Further, the Potency result in [7], in assay [8], in [9], in [10], in assay [11] and in assay [12] was “inactive” each time. The Potency result in assay [13], in [14], in assay [15], in assay [16], in assay [17] and in [18] was “inactive” in each case.
With `C=C(CC)C(=O)c1ccc(OCC(=O)O)c(Cl)c1Cl`, the Potency result in [1], in [2], in [3], in assay [4], in [5] and in [6] was “inactive” each time. The Potency result in [19], in [7], in assay [8], in [16], in assay [20] and in assay [17] was “inactive” each time.
`CSc1ccc2c(c1)N(CCC1CCCCN1C)c1ccccc1S2` (centres undefined): the Potency is 24.2 µM (active) and 26.6 µM (active) in [1]; 45.6 µM (active) and inactive in assay [19]; 40.6 µM (active) and inactive in [7]. Moreover, the Potency entry in [2], in assay [3], in assay [4], in assay [5], in assay [6] and in [8] was “inactive” throughout. Also, the Potency entry in assay [16] and in assay [20] was “inactive” each time.
`COc1cc(C)c(Cc2cnc(N)nc2N)cc1OC`: the Potency entry in assay [1], in assay [2], in assay [3], in assay [4], in [5] and in [6] was “inactive” throughout. The Potency entry in [7], in assay [9], in assay [10], in [11], in assay [12] and in [13] was “inactive” each time. Besides, the Potency entry in [14], in [15], in [16], in assay [17] and in assay [18] was “inactive” in each case.
Regarding `CCN(CC)CCNC(=O)c1ccc(N)cc1`, the Potency result in assay [1], in [2], in [3], in assay [4], in assay [19] and in assay [7] was “inactive” in each case. For the same compound, the Potency result in assay [8], in [14], in assay [15], in [16], in assay [20] and in assay [17] was “inactive” throughout. In addition, the Potency entry in assay [18] was “inactive”.
On to `Clc1ccc2c(Cl)ccnc2c1`, for which the Potency result in assay [1], in assay [2], in assay [3], in assay [4], in [5] and in [6] was “inactive” each time. In addition, the Potency result in assay [19], in [7], in assay [9], in [10], in [11] and in assay [12] was “inactive” in each case. Moreover, the Potency entry in assay [13], in [15], in assay [16], in assay [20] and in assay [17] was “inactive” throughout.
